Source: PubChem BioAssay (NCATS)
Results filed as inconclusive are left out. The source made the active and inactive calls. Calls follow the shape of the dose curve; as a rule, active = well fitted curve in the direction sought with a large enough effect; inconclusive = small, poorly fitted or top-dose-only effect, or another doubt; inactive = no such curve, though single readings can be large; an effect the other way counts as inactive or inconclusive.

Key:
[1] = Quantitative High-Throughput drug screen in 47 multiple myeloma cell lines against the NCATS MIPE library collection: ARP1_JJKsccF8 cell viability assay (AID 1918928; also: nearly all actives have a fitted effect of over 40% in size)
In short: (§1)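 500 cells/well; MIPE 4.0 library pinned in; 48 h, 37 °C, 5% CO2; CellTiter-Glo ATP luminescence. Controls: DMSO = 100% viability, medium only = 0%.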

[2] = Quantitative High-Throughput drug screen in 47 multiple myeloma cell lines against the NCATS MIPE library collection: ARD_JJKsccE7 cell viability assay (AID 1918929)
In short: (§2)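 We plated 500 myeloma cells per well, pinned in MIPE 4.0 compounds, and incubated for 48 hours at 37C. ATP was then quantified with CellTiter-Glo, with DMSO and media-only wells defining 100% and 0%.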

[3] = Quantitative High-Throughput drug screen in 47 multiple myeloma cell lines against the NCATS MIPE library collection: Karpas620_DSMZ cell viability assay (AID 1918959); also: nearly all actives have a fitted effect of over 30% in size
In short: (§3)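 qHTS of the MIPE 4.0 collection: 500 myeloma cells/well, 48 h drug exposure at 37C in 5% CO2, then CellTiter-Glo for 5 min at room temperature before luminescence reading.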

[4] = Quantitative High-Throughput drug screen in 47 multiple myeloma cell lines against the NCATS MIPE library collection: KMM1_JCRB cell viability assay (AID 1918960); also: nearly all actives have a fitted effect of over 30% in size
In short: as §1

[5] = Quantitative High-Throughput drug screen in 47 multiple myeloma cell lines against the NCATS MIPE library collection: KHM11_PLB cell viability assay (AID 1918962); also: nearly all actives have a fitted effect of over 35% in size
In short: as §3

[6] = Quantitative High-Throughput drug screen in 47 multiple myeloma cell lines against the NCATS MIPE library collection: JIM3_ECACC cell viability assay (AID 1918963; also: nearly all actives have a fitted effect of over 35% in size)
In short: as §3

[7] = Quantitative High-Throughput drug screen in 47 multiple myeloma cell lines against the NCATS MIPE library collection: INA6_PLB cell viability assay (AID 1918965; also: nearly all actives have a fitted effect of over 55% in size)
In short: (§4)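 Luminescent ATP measurement with CellTiter-Glo gives viability, scaled between DMSO-only wells (100%) and media-only wells (0%). Cells, 500 per well, faced library compounds for 48 hours at 37C.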

[8] = Quantitative High-Throughput drug screen in 47 multiple myeloma cell lines against the NCATS MIPE library collection: JJN3_DSMZ cell viability assay (AID 1918966; also: nearly all actives have a fitted effect of over 50% in size)
In short: as §2

[9] = Quantitative High-Throughput drug screen in 47 multiple myeloma cell lines against the NCATS MIPE library collection: JIM1_ECACC cell viability assay (AID 1918964)
In short: as §2

[10] = Quantitative High-Throughput drug screen in 47 multiple myeloma cell lines against the NCATS MIPE library collection: Karpas417_ECACC cell viability assay (AID 1918961); details: Karpas417 myeloma viability, CellTiter-Glo ATP luminescence, 48 h; viability (% of DMSO): at 45.8 µM (top of the series)
In short: as §4

Measured: Potency
Potency is read from the fitted curve at half-maximal effect.

CNC(=O)c1cc(Oc2ccc(NC(=O)Nc3ccc(Cl)c(C(F)(F)F)c3)cc2)ccn1
active: [1] 23.5 µM | [2] 2.64 µM | [3] 3.32 µM | [4] 2.96 µM | [5] 11.8 µM | [6] 10.5 µM | [7] 13.2 µM | [8] 23.5 µM

CC1=NN(c2ccccc2)C(=O)C1
active: [7] 13.2 µM
not listed: [5] | [8] | [10]
inactive: all other assays above

CC1=C(C(=O)O)N2C(=O)[C@@H](NC(=O)C(N)c3ccccc3)[C@H]2SC1 (stereo partly specified)
active: [6] 0.0017 µM
inactive: [1] | [2] | [3] | [4]

CC(=O)Oc1ccccc1C(=O)Nc1ncc([N+](=O)[O-])s1
active: [1] 34 µM | [2] 21.5 µM | [3] 12.1 µM | [4] 8.55 µM | [6] 17.1 µM | [9] 27 µM | [7] 17.1 µM | [8] 30.3 µM

CNCC[C@H](Oc1cccc2ccccc12)c1cccs1
active: [1] 18.7 µM | [2] 23.5 µM | [3] 23.5 µM | [4] 26.4 µM | [5] 5.26 µM | [6] 5.26 µM | [7] 7.43 µM

CCn1cc(C(=O)O)c(=O)c2cc(F)c(N3CCNCC3)cc21
active: [1] 8.33 µM
not listed: [8] | [10]
inactive: all other assays above

Cc1cc(NS(=O)(=O)c2ccc(N)cc2)no1
not listed: [8] | [10]
inactive: all other assays above

Cc1onc(-c2ccccc2Cl)c1C(=O)N[C@@H]1C(=O)N2[C@@H]1SC(C)(C)[C@@H]2C(=O)O
inactive: [1] | [2] | [3] | [4] | [6]

Nc1nc(F)nc2c1ncn2[C@@H]1O[C@H](CO)[C@@H](O)[C@@H]1O
active: [1] 0.264 µM | [2] 0.332 µM | [3] 0.296 µM | [4] 0.526 µM | [6] 0.662 µM | [9] 0.0935 µM | [7] 0.166 µM | [8] 0.235 µM

NC(=O)N1c2ccccc2CC(=O)c2ccccc21
inactive: [1] | [2] | [3] | [4] | [6] | [9]

CC(=O)CC(c1ccccc1)c1c(O)c2ccccc2oc1=O (stereo unspecified)
not listed: [8] | [9] | [10]
inactive: all other assays above

NNC(=O)c1ccncc1
not listed: [5] | [8] | [10]
inactive: all other assays above

CCCc1nc(C)c2c(=O)[nH]c(-c3cc(S(=O)(=O)N4CCN(CC)CC4)ccc3OCC)nn12
active: [1] 5.26 µM | [2] 6.62 µM | [3] 2.35 µM | [4] 3.72 µM | [6] 9.35 µM | [9] 5.26 µM | [7] 4.18 µM | [8] 4.18 µM

CCN[C@H]1C[C@H](C)S(=O)(=O)c2sc(S(N)(=O)=O)cc21
not listed: [5] | [8] | [10]
inactive: all other assays above

CCN(CC)CCn1c(=O)c(Cc2ccc(OC)cc2)nc2ccccc21
inactive: [1] | [2] | [3] | [4] | [6] | [9]

COc1cc2nc(N3CCCN(C)CC3)nc(NC3CCN(Cc4ccccc4)CC3)c2cc1OC
active: [1] 8.33 µM | [2] 8.33 µM | [3] 3.72 µM | [4] 7.43 µM | [5] 2.35 µM | [6] 9.35 µM | [9] 7.43 µM | [7] 2.35 µM | [8] 16.6 µM

CCc1cc(C(N)=S)ccn1
inactive: [1] | [2] | [3] | [4] | [6] | [9]

O=C(N[C@H](CO)[C@H](O)c1ccc([N+](=O)[O-])cc1)C(Cl)Cl
not listed: [9] | [10]
inactive: all other assays above

Cc1ccc(S(=O)(=O)N[C@@H](Cc2ccccc2)C(=O)CCl)cc1
active: [1] 20.9 µM | [2] 16.6 µM | [3] 11.8 µM | [4] 13.2 µM | [5] 16.6 µM | [6] 13.2 µM | [7] 5.9 µM | [8] 18.7 µM

CCCc1cc(C(N)=S)ccn1
not listed: [10]
inactive: all other assays above

CC(C)C[C@H](NC(=O)[C@H](CCc1ccccc1)NC(=O)CN1CCOCC1)C(=O)N[C@@H](Cc1ccccc1)C(=O)N[C@@H](CC(C)C)C(=O)[C@@]1(C)CO1
active: [1] 0.0074 µM | [2] 0.001 µM | [3] 0.001 µM | [4] 0.001 µM | [6] 0.0235 µM | [9] 0.0074 µM | [7] 0.001 µM | [8] 0.0074 µM

COc1cc(NCc2ccc3nc(N)nc(N)c3c2C)cc(OC)c1OC
active: [1] 2.96 µM | [2] 1.05 µM | [3] 6.62 µM | [4] 1.18 µM | [10] 4.18 µM | [6] 0.418 µM | [9] 2.96 µM | [7] 1.32 µM | [8] 3.72 µM

CC1=CC(=O)c2ccccc2C1=O
inactive: [2] | [4] | [9]
active: [1] 16.6 µM | [3] 14.8 µM | [6] 23.5 µM | [7] 8.33 µM | [8] 13.2 µM

CC(C)(C)C(=O)OCOP(=O)(COCCn1cnc2c(N)ncnc21)OCOC(=O)C(C)(C)C
active: [1] 0.833 µM | [2] 5.9 µM | [3] 16.6 µM | [4] 11.8 µM | [6] 2.64 µM | [9] 2.64 µM | [7] 0.743 µM | [8] 0.526 µM

CCOC(=O)[C@H](CCc1ccccc1)N[C@H]1CS[C@H](c2cccs2)CN(CC(=O)O)C1=O
inactive: [6]
active: [1] 11.8 µM | [2] 1.66 µM | [3] 4.69 µM | [4] 1.05 µM | [9] 1.32 µM | [7] 2.96 µM | [8] 16.6 µM

CN1CCN(c2c(F)cc3c(=O)c(C(=O)O)cn(CCF)c3c2F)CC1
inactive: [1] | [2] | [3] | [4] | [6]

C#CCN[C@@H]1CCc2ccccc21
inactive: [1] | [2] | [3] | [4] | [5] | [6]

NC1(c2ccc(-c3nc4ccn5c(=O)[nH]nc5c4cc3-c3ccccc3)cc2)CCC1
active: [1] 14.8 µM | [2] 0.296 µM | [4] 1.87 µM | [6] 0.662 µM | [9] 1.48 µM | [7] 11.8 µM | [8] 5.26 µM
inactive: [3]

Nc1nc(=S)c2[nH]cnc2[nH]1
inactive: [2] | [3] | [4] | [10]
active: [1] 1.32 µM | [6] 9.35 µM | [7] 0.469 µM | [8] 4.69 µM

NC(=O)c1cccnc1
inactive: [1] | [2] | [3] | [4] | [6] | [9]

COC(c1ccccc1)(c1ccccc1)[C@H](Oc1nc(C)cc(C)n1)C(=O)O
not listed: [7] | [8] | [10]
inactive: all other assays above

C1CCC(C(CC2CCCCN2)C2CCCCC2)CC1 (stereo unspecified)
active: [1] 23.5 µM | [2] 26.4 µM | [3] 14.8 µM | [4] 14.8 µM | [5] 11.8 µM | [6] 18.7 µM | [9] 20.9 µM | [7] 9.35 µM | [8] 20.9 µM

COc1ccccc1OCC(O)COC(N)=O (stereo unspecified)
not listed: [8] | [10]
inactive: all other assays above

CCCCc1oc2ccc(NS(C)(=O)=O)cc2c1C(=O)c1ccc(OCCCN(CCCC)CCCC)cc1
active: [1] 16.6 µM | [2] 16.6 µM | [3] 20.9 µM | [4] 20.9 µM | [6] 18.7 µM | [9] 10.5 µM | [7] 9.35 µM | [8] 14.8 µM

NS(=O)(=O)c1cc2c(cc1Cl)NC(C(Cl)Cl)NS2(=O)=O (stereo unspecified)
inactive: [1] | [2] | [3] | [4] | [6] | [9]

CCOC(=O)c1ccc(OC(=O)CCCCCN=C(N)N)cc1
not listed: [5] | [6]
inactive: all other assays above

O=c1cc(O)c(Cl)c[nH]1
active: [10] 1.18 µM

COCCCOc1cc(C[C@@H](C[C@H](N)[C@@H](O)C[C@H](C(=O)NCC(C)(C)C(N)=O)C(C)C)C(C)C)ccc1OC
inactive: [1] | [3] | [6]

CCN(C)C(=O)Oc1cccc([C@H](C)N(C)C)c1
inactive: [1] | [6] | [9] | [7]
active: [3] 0.0332 µM

Cc1ncc([N+](=O)[O-])n1CCO
inactive: [1] | [3] | [4] | [6] | [7] | [8]

CCCCS(=N)(=O)CCC(N)C(=O)O (stereo unspecified)
inactive: [1] | [4] | [6] | [8]

Cn1c(=O)c2c(ncn2CC(O)CO)n(C)c1=O (stereo unspecified)
inactive: [1] | [3] | [4] | [6] | [9] | [7]

O=C(O)c1cn(C2CC2)c2cc(N3CCNCC3)c(F)cc2c1=O
inactive: [1] | [3] | [4] | [6] | [9] | [8]
